High-throughput results (PubChem)
Hits are enriched below; roughly 11% of the tested compounds scored in any of these assays.
PNC assembly inh – High Content Assay for Compounds that inhibit the Assembly of the Perinucleolar Compartment; PC3M PTB-GFP, PNC prevalence imaging, 16 h; hits give low values; activity change (PNC), negative = inhibition, % at 10 µM; 140,000 compounds, 3.1% hits; AID 2417, 2010;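 active = readout at or below -70, meaning at least 70% loss of cells showing the perinucleolar compartment, a nuclear body marking cancer cells; inconclusive = readout between -30 and a set limit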;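 note: plate controls were DMSO wells for no effect and camptothecin positive control wells for full effect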
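Read-out is percentage of cells bearing a perinucleolar compartment, from automated 20x imaging of fixed, Hoechst-stained PC3M PTB-GFP cells. Cells were seeded 4 h, then exposed 16 h to compound (23 nl of library stock) in duplicate plates.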
ALDH1A1 inh-1 – qHTS Assay for Inhibitors of Aldehyde Dehydrogenase 1 (ALDH1A1). 220,000 compounds, 7.3% hits. Potency, µM (highest dose often 75.3 µM), inactives show at the top dose activity, negative = inhibition, most hits filed as inhibitors. Aldehyde dehydrogenase 1A1 (Homo sapiens), P00352. Purified ALDH1A1, NADH fluorescence, propionaldehyde substrate;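 note: potency is the fitted concentration of half-maximal effect; plate controls were no enzyme wells and a reference inhibitor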
Target sequence (P00352 whole entry, looked up): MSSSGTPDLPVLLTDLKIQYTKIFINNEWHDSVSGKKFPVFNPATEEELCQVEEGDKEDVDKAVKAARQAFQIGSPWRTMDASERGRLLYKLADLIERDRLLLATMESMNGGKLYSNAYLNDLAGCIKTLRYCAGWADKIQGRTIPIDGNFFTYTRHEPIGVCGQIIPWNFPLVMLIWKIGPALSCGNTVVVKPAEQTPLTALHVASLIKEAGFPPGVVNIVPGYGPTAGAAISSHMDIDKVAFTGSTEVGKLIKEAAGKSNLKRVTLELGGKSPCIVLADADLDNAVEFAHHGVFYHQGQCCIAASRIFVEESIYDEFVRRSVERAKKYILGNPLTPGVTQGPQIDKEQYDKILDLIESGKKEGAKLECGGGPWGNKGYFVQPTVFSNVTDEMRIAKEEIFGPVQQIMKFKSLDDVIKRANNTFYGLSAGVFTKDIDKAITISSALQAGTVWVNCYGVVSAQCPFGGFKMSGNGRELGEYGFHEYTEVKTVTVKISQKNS
HPGD inh – qHTS Assay for Inhibitors of HPGD (15-Hydroxyprostaglandin Dehydrogenase); purified HPGD, NADH fluorescence kinetic, PGE2 substrate; Potency, µM, for inactives: at the top dose activity change, negative = inhibition, actives largely listed as inhibitors; AID 894, 2007; 150,000 compounds, 4.3% hits; 15-hydroxyprostaglandin dehydrogenase [NAD(+)] (Homo sapiens), P15428; note: potency is the fitted concentration of half-maximal effect; % is set by controls: 0 for no effect and ±100 for the full control effect
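NADH formation kinetics: reaction with 30 uM PGE2 and 1 mM NAD+ (final), 20 nM enzyme, Tris-HCl pH 8 with Tween 20, after 15 min compound preincubation at room temperature. Fluorescence change, last versus first of five reads.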
ALDH1A1 inh-2 – Inhibitors of Aldehyde Dehydrogenase 1 (ALDH1A1): Followup Confirmation and Counterscreen | 90 compounds, 90% hits | shares compounds with ALDH1A1 inh-1 | Potency, µM (series often up to 57.1 µM), for inactives: top-dose activity change, negative = inhibition, most hits filed as inhibitors | purified ALDH1A1, NADH fluorescence, propionaldehyde/NAD+; calls by dose curve
* hit, by the source's call; ? = inconclusive; . = no result shown. Unless noted, calls come from the whole dose curve; as a rule, active = well fitted inhibition curve with a large enough effect (not every such curve was filed as active); inconclusive = small, poorly fitted or top-dose-only effect, or another doubt; inactive = no such curve, though single readings can be large or run the other way.

SMILES | PNC assembly inh | ALDH1A1 inh-1 | HPGD inh | ALDH1A1 inh-2
CCOC(=O)CNC(=O)O[C@@H]1Cc2cc(OC)ccc2O[C@H]1c1cccc(OC)c1 | . | 5% | -8% | .
CCN(CC(=O)Nc1ccc(Br)c(C)c1)CC(=O)NC(C)C | . | -9% | . | .
Cn1cccc1C(=O)N1CCC[C@@]2(CCN(c3cccc(-c4ccccc4)c3)C2)C1 | . | -12% | ? | .
CC(=O)NC1C(=O)N(CC(C)C)c2ccccc21 (configuration not stated) | -29 | 0.04µM* | -8% | 1µM*
CCOC(=O)C1(CC2CC2)CCN(Cc2ccc3cccc(F)c3n2)CC1 | . | -6% | . | .
CC(C)CN1C(=O)c2ccc(C(=O)Nc3nccs3)cc2C1=O | ? | 0.45µM* | -19% | 0.32µM*
O=C(CSc1nnc(-c2ccccc2F)n1C1CC1)Nc1cccnc1Cl | 25 | -10% | -8% | .
CSc1ccc(CN2CCCC(CNC(=O)c3ccc(F)cc3)C2)cc1 (configuration not stated) | . | -8% | . | .
CCCN1C(=O)c2ccc(C(=O)Nc3nccs3)cc2C1=O | -85* | 0.28µM* | 0% | 0.4µM*
COc1ccc(NS(=O)(=O)c2ccc(NC(=O)C3CCCO3)cc2)cc1 (configuration not stated) | ? | 9% | -25% | .
COc1c(Br)cc(Br)cc1/C=C1/C(=O)N=C(N)N1C | . | 11% | . | .
CCOC(=O)CSC1=C(C#N)C(c2ccccc2F)C(C(C)=O)=C(C)N1 (configuration not stated) | 22 | ? | -12% | .
COC(=O)c1ccc(Oc2nc3c(c(=O)n(C)c(=O)n3C)n2CCC(C)C)cc1 | 38 | 0.045µM* | -18% | 0.1µM*
O=C(c1cccc(Cl)c1)N1CCCC(C(=O)N2CCCCCC2)C1 (configuration not stated) | 15 | ? | -15% | .
CC1=C(C(=O)OCC(C)C)C(c2cccs2)NC(=S)N1 (configuration not stated) | ? | 0.13µM* | . | 0.25µM*
Cc1ccc(S(=O)(=O)CCc2nc3ccccc3[nH]2)cc1C | . | 8% | . | .
Cc1ccc(NC(=O)Cc2c[nH]c3ccccc23)cc1S(=O)(=O)N1CCCCCC1 | -1 | -9% | -8% | .
CC1=C(C(=O)OCc2ccccc2)C(/C=C/c2ccccc2)NC(=S)N1 (configuration not stated) | 14 | 0.2µM* | -28% | 0.2µM*
CCC(C)C(=O)NCCc1ccc(S(N)(=O)=O)cc1 (configuration not stated) | 34 | 11% | -5% | .
Cc1cccc(N2CCN(Cc3cn(C)nc3-c3ccccc3F)CC2)n1 | . | -6% | . | .
CCCN1C(=O)c2ccc(C(=O)NC3CCCCC3)cc2C1=O | ? | ? | 4% | 0.35µM*
CC(=O)O[C@]1(C(C)=O)CC[C@H]2C3C=C(Cl)C4=CC(=O)[C@@H]5C[C@H]5[C@]4(C)C3CC[C@@]21C (some centres not stated) | . | 3% | 4% | .
CC1(C)CC(=O)CC(C2(O)C(=O)N(Cc3ccccc3)c3ccccc32)O1 (configuration not stated) | ? | 0.063µM* | -23% | 0.32µM*
Cc1cccc(C)c1NC(=O)COC(=O)c1ccc(N2CCCC2)c([N+](=O)[O-])c1 | 33 | 9% | -24% | .
COC(=O)c1ccccc1NC(=O)Cn1c(CCC(=O)O)ccc1-c1cccs1 | -9 | ? | -7% | .
SMILES | PNC assembly inh | ALDH1A1 inh-1 | HPGD inh | ALDH1A1 inh-2
COCC[N+]1(C)CCCCC1 | . | 8% | . | .
Cc1ccc(Cn2c(CN3CCN(C(=O)c4ccco4)CC3)nc3c2c(=O)n(C)c(=O)n3C)cc1 | -6 | 0.16µM* | -11% | 0.5µM*
CCCCCC(=O)O[C@H](CC(=O)O)C[N+](C)(C)C | . | 6% | -8% | .
O=C(NCc1ccncc1)Nc1ccccc1F | . | 10% | . | .
Cc1ccc(-n2nnnc2-c2ccccc2)cc1 | . | -1% | . | .
CCCN1C(=O)c2ccc(C(=O)Nc3cc(C)on3)cc2C1=O | ? | 0.4µM* | -8% | 0.79µM*
COc1ccc(C)cc1NC(=O)CN1CCN(S(=O)(=O)c2ccc(Cl)cc2)CC1 | -15 | 0.32µM* | -10% | 0.14µM*
COCCn1c(=O)[nH]c(=O)c2c1nc(-c1cc(Br)c3c(c1)OCO3)n2Cc1ccccc1 | . | 0.11µM* | . | 0.079µM*
